SMILES strings stand for the structures. Results filed as inconclusive are left out. Entries that show only a call come without a potency. The source made the active and inactive calls. The call rests on the fitted dose curve; in most records, active means well fitted curve in the direction sought with a large enough effect; inconclusive means small, poorly fitted or top-dose-only effect, or another doubt; inactive means no such curve, though single readings can be large; an effect the other way counts as inactive or inconclusive.

Chain of Glutathione peroxidase 1 (Homo sapiens) (P07203 whole entry, looked up): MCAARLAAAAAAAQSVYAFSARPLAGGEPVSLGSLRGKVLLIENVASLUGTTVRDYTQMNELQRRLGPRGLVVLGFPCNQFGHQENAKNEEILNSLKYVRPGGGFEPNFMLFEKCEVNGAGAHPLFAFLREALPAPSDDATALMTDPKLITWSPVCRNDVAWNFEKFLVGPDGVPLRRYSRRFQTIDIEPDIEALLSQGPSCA
Chain of Metallo-beta-lactamase type 2 (Klebsiella pneumoniae) (C7C422 whole entry, looked up): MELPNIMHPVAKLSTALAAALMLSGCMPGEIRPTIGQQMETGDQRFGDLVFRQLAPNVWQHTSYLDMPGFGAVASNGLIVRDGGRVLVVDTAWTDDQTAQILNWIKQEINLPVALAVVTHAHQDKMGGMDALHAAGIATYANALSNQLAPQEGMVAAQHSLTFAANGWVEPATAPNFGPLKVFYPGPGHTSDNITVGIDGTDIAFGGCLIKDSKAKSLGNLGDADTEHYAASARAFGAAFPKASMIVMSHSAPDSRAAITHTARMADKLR

For the first assay, the target named is Metallo-beta-lactamase type 2 (Klebsiella pneumoniae) (UniProt C7C422). The experiment in a line: qHTS to identify inhibitors of the New Delhi Metallo-beta-lactamase (NDM): assay validation screen against the NCATS LOPAC Collection (AID 1794843).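 Further: nitrocefin turnover by NDM-1 measured as 485 nm absorbance at plateau.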 The conditions noted are these: NDM-1 enzyme, nitrocefin hydrolysis, absorbance 485 nm; series mostly up to 38.4 µM. The essentials:
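NDM-1 at 2 nM final in 50 mM HEPES pH 7.0, 1 uM ZnSO4, 0.01% Tween20, preincubated with LOPAC compounds pinned in DMSO; 50 uM nitrocefin (stock) added. Hydrolysis read as absorbance at 485 nm in the plateau phase.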
(In general: In qHTS, concentration-response curves come from the screen itself.)
Take `COC(=O)N1CCN(C(=O)Cc2ccc(Cl)c(Cl)c2)C(CN2CCCC2)C1` (configuration not stated): the Potency result was “inactive”.
On the same count and under the same terms, the value for `CCCC[N+]1(C)C2CC(OC(=O)[C@H](CO)c3ccccc3)CC1C1OC12` (some centres not stated) was “inactive”.
On the same count and under the same terms, the value for `C=CCN1CCC23c4c5ccc(O)c4O[C@H]2C(=O)CC[C@@]3(O)C1C5` (some centres not stated) was “inactive”.
On the same count and under the same terms, as for `Clc1ccc(N2CC3CCC(C2)N3)nn1`, the entry is “inactive”.
As for `CCS(=O)(=O)Nc1cccc(C(=C2CCCCC2)c2cnc[nH]2)c1`, the Potency entry was “inactive”.
Same read-out and setting: as for `CC(C)(C)OC(=O)NC1[C@H]2CNC[C@@H]12` (some centres not stated), the entry is “inactive”; as for `Cc1o[nH]c(=O)c1CC(N)C(=O)O` (configuration not stated), “inactive”.
For the compound `Nc1cc2c(ncn2CCOCP(=O)(O)O)c(=O)[nH]1`, the Potency entry was “inactive”.
On the same count and under the same terms, as for `Nc1ccc(CCN2CCN(c3cccc(C(F)(F)F)c3)CC2)cc1`, the entry is “inactive”.
Regarding `NC(C(=O)O)c1cc(=O)[nH]o1` (configuration not stated), the Potency result is “inactive”.
Still for that read-out and setting: the value for `CCN1C[C@@]2(COC)C3[C@@H](OC)C4[C@@H]1C3([C@@H]1C[C@]3(O)[C@H](OC(=O)c5ccccc5)[C@@H]1[C@]4(OC(C)=O)[C@@H](O)[C@@H]3OC)[C@H](OC)C[C@H]2O` was “inactive”; that for `C[N+](C)(C)CC#CCOC(=O)Nc1cccc(Cl)c1` was “inactive”.
As to `CCCN(CCC)C1CCc2cccc(O)c2C1` (configuration not stated), the Potency entry was “inactive”.
Same read-out and setting: the value for `COc1ccc(OC)c(C(O)C(C)N)c1` (configuration not stated) was “inactive”; that for `NC(=O)c1ccc(OCC(O)CN2CC=C(c3ccc(F)cc3)CC2)cc1` (configuration not stated) was “inactive”; that for `C[N+](C)(C)CC#CCN1CCCC1=O` was “inactive”.
Regarding `NC(N)=Nc1ccc2[nH]c3c(c2c1)C[C@@]1(O)[C@H]2Cc4ccc(O)c5c4[C@@]1(CCN2CC1CC1)[C@H]3O5`, the Potency result is “inactive”.
Consider `CC(N)Cc1c[nH]c2ccc(OCc3cccs3)cc12` (configuration not stated), for which the Potency entry was “inactive”.
Same read-out and setting: as for `CC1(C(=O)O)C2CCC(O2)C1(C)C(=O)O` (configuration not stated), the entry is “inactive”.
The same measure, in the same setting: as for `NCC(CP(=O)(O)O)c1ccc(Cl)cc1` (configuration not stated), the entry is “inactive”; as for `O=C(NC1CN2CCC1CC2)c1cc2ccoc2cn1` (configuration not stated), “inactive”.
As to `C#CCN[C@H](C)Cc1ccccc1`, the Potency result was “inactive”.

In a further assay the target is Glutathione peroxidase 1 (Homo sapiens) (UniProt P07203). The experiment in a line: Primary qHTS Assay for Inhibitors of Recombinant Selenoprotein Glutathione Peroxidase 1 (GPX1) (AID 1845191). Further: nearly all actives have a fitted effect of over 65% in size. The following applies: recombinant GPX1, GR-coupled NADPH fluorescence, 15 min; series mostly up to 48.8 µM. The essentials:
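GR-coupled readout: NADPH consumption tracked by fluorescence, ex 340/em 450 nm, at t=0 and after 15 min at RT. Final mix 10 nM GPX1, 1 mM GSH, 0.5 mM CHP, 0.5 mM NADPH, 100 nM GR, 0.01% BSA, following 30 min enzyme–compound preincubation.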
For `CC(N)[C@H](O)c1ccc(O)c(O)c1` (some centres not stated), the Potency entry is “inactive”.
Still for that read-out and setting: the value for `C[C@H](Cc1ccc2c(c1)OC(C(=O)O)(C(=O)O)O2)NC[C@H](O)c1cccc(Cl)c1` was “inactive”; that for `CC(=O)NBr` was “inactive”.
`C=CCN1C[C@@H](C)N([C@H](c2ccc(C(=O)N(CC)CC)cc2)c2cccc(OC)c2)C[C@@H]1C`: the Potency result is “inactive”.
The same measure, in the same setting: the value for `CP(=O)(O)C1=CCNCC1` was “inactive”; that for `Cc1c2ccncc2c(C)c2c1[nH]c1ccccc12` was “inactive”; that for `CC(C)(C)c1o[nH]c(=O)c1CC(N)C(=O)O` (configuration not stated) was “inactive”.
The same measure, in the same setting: as for `CCCCCCCCCCCCCC(=O)O[C@@H]1[C@@H](C)[C@@]2(O)[C@@H](C=C(CO)C[C@@]3(O)C(=O)C(C)=C[C@@H]23)C2C(C)(C)[C@@]21OC(C)=O` (some centres not stated), the entry is “inactive”.
Regarding `C[N+]1(C)CCc2cc3c(cc2[C@H]1[C@@H]1OC(=O)c2c1ccc1c2OCO1)OCO3`, the Potency result is “inactive”.
In the case of `OCc1cnc[nH]1`, the Potency entry was “inactive”.
The same measure, in the same setting: as for `CO[C@H]1CC=C2CCN3CCC4=C(CC(=O)OC4)[C@]23C1`, the entry is “inactive”; as for `C[N+]1(C)CCN(c2ccccc2)CC1`, “inactive”.
For `N[C@@H](Cn1oc(=O)[nH]c1=O)C(=O)O`, the Potency entry is “inactive”.
Still for that read-out and setting: as for `CC(C)NP(=O)(NC(C)C)OP(=O)(NC(C)C)NC(C)C`, the entry is “inactive”.
Consider `CC(=O)OCC1=C(C(=O)O)N2C(=O)[C@@H](NC(=O)CCC[C@@H](N)C(=O)O)[C@H]2SC1`, for which the Potency entry is “inactive”.
The same measure, in the same setting: as for `CN1CC[C@@]2(C)c3cc(OC(=O)Nc4ccccc4)ccc3N(C)[C@@H]12`, the entry is “inactive”; as for `CN(C(=O)Cc1ccc(Cl)c(Cl)c1)C(CN1CCCC1)c1cccc(OCC(=O)O)c1` (configuration not stated), “inactive”; as for `COc1ccc2[nH]cc(CCN)c2c1`, “inactive”.
For the compound `COC(=O)N1CCN(C(=O)Cc2ccc(Cl)c(Cl)c2)C(CN2CCCC2)C1` (configuration not stated), the Potency result is “inactive”.
On to `CCCC[N+]1(C)C2CC(OC(=O)[C@H](CO)c3ccccc3)CC1C1OC12` (some centres not stated), for which the Potency entry is “inactive”.
The same measure, in the same setting: as for `C=CCN1CCC23c4c5ccc(O)c4O[C@H]2C(=O)CC[C@@]3(O)C1C5` (some centres not stated), the entry is “inactive”.
The same measure, in the same setting: the value for `Clc1ccc(N2CC3CCC(C2)N3)nn1` was “inactive”; that for `CCS(=O)(=O)Nc1cccc(C(=C2CCCCC2)c2cnc[nH]2)c1` was “inactive”; that for `CC(C)(C)OC(=O)NC1[C@H]2CNC[C@@H]12` (some centres not stated) was “inactive”.
Take `Cc1o[nH]c(=O)c1CC(N)C(=O)O` (configuration not stated): the Potency result was “inactive”.
Same read-out and setting: as for `Nc1cc2c(ncn2CCOCP(=O)(O)O)c(=O)[nH]1`, the entry is “inactive”.
The same measure, in the same setting: as for `Nc1ccc(CCN2CCN(c3cccc(C(F)(F)F)c3)CC2)cc1`, the entry is “inactive”; as for `NC(C(=O)O)c1cc(=O)[nH]o1` (configuration not stated), “inactive”.
Still for that read-out and setting: the value for `CCN1C[C@@]2(COC)C3[C@@H](OC)C4[C@@H]1C3([C@@H]1C[C@]3(O)[C@H](OC(=O)c5ccccc5)[C@@H]1[C@]4(OC(C)=O)[C@@H](O)[C@@H]3OC)[C@H](OC)C[C@H]2O` was “inactive”; that for `C[N+](C)(C)CC#CCOC(=O)Nc1cccc(Cl)c1` was “inactive”; that for `CCCN(CCC)C1CCc2cccc(O)c2C1` (configuration not stated) was “inactive”.
Regarding `COc1ccc(OC)c(C(O)C(C)N)c1` (configuration not stated), the Potency entry was “inactive”.
The same measure, in the same setting: as for `NC(=O)c1ccc(OCC(O)CN2CC=C(c3ccc(F)cc3)CC2)cc1` (configuration not stated), the entry is “inactive”; as for `C[N+](C)(C)CC#CCN1CCCC1=O`, “inactive”.
Still for that read-out and setting: the value for `NC(N)=Nc1ccc2[nH]c3c(c2c1)C[C@@]1(O)[C@H]2Cc4ccc(O)c5c4[C@@]1(CCN2CC1CC1)[C@H]3O5` was “inactive”; that for `CC(N)Cc1c[nH]c2ccc(OCc3cccs3)cc12` (configuration not stated) was “inactive”.
On the same count and under the same terms, as for `CC1(C(=O)O)C2CCC(O2)C1(C)C(=O)O` (configuration not stated), the entry is “inactive”.
Regarding `NCC(CP(=O)(O)O)c1ccc(Cl)cc1` (configuration not stated), the Potency result is “inactive”.
As for `O=C(NC1CN2CCC1CC2)c1cc2ccoc2cn1` (configuration not stated), the Potency entry was “inactive”.
The same measure, in the same setting: as for `C#CCN[C@H](C)Cc1ccccc1`, the entry is “inactive”.

These data come from PubChem BioAssay (NCATS).
